Data as given in PubChem BioAssay AID504895 (National Center for Advancing Translational Sciences (NCATS), 2011).
Inconclusive results are not listed. The call rests on the fitted dose curve; in most records, active means well fitted curve in the direction sought with a large enough effect; inconclusive means small, poorly fitted or top-dose-only effect, or another doubt; inactive means no such curve, though single readings can be large or run the other way.

What follows are compounds tested against Protein phosphatase EYA2 (Homo sapiens) (UniProt O00167) (assay: Inhibitors of Eya2ED: Hit Confirmation in Primary Screen). Conditions: Recombinant Eya2ED, OMFP fluorescence phosphatase assay; series mostly up to 76.9 µM; activity change, negative = inhibition: at the top concentration.
Sequence of Protein phosphatase EYA2 (Homo sapiens) (O00167 whole entry, looked up): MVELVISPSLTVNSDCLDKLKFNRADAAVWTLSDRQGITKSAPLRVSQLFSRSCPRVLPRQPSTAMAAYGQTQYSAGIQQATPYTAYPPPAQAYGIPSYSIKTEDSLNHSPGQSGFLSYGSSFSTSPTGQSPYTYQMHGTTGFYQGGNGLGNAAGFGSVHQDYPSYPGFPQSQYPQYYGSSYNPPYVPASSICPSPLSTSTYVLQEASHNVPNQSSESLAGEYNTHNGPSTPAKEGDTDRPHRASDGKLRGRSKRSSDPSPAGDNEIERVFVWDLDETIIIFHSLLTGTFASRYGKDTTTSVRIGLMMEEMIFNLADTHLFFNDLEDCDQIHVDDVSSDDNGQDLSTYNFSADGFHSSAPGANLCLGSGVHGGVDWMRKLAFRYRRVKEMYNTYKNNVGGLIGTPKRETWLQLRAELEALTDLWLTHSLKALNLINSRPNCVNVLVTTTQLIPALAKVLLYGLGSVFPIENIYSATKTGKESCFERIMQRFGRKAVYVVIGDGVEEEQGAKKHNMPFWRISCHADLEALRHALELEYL
Excerpt: The Eya proteins (Eya1-4) were originally identified as essential co-activators of the Six1 transcription factor. […] Knockdown of Six1 decreases cancer cell proliferation and metastases in several different cancer models. […] A fluorescence-based HTS assay has been perfomed against the Molecular Libraries Small Molecule Repository (MLSMR) and has the AID 488837 in this database. After completion of the primary screen, hits were re-ordered and tested again in the primary screen in a 12 point titration. NIH Chemical Genomics Center [NCGC] NIH Molecular Libraries Probe Centers Network [MLPCN] MLPCN Grant: DA030559-01 Assay Submitter (PI): Rui Zhao, University of Colorado, Denver
The Eya2 enzyme was kindly provided by the laboratory of Dr. Rui Zhao. The 3-O-methyl-fluorescein phosphate (OMFP) substrate and all buffer reagents were purchased from Sigma Aldrich. qHTS Assay Setup: 1. Buffer- 50 mM HEPES pH 7.5, 50 mM NaCl, 5 uM MgCl2, 0.05% BSA, 1 mM DTT. 2. OMFP Stock- 10 mM solution prepared in 100% DMSO and stored in single use aliquots at -20C. Assay Procedure- 1. Dispense 1.5 ul per well of Eya2 at 0.2 uM in black medium binding 1536 well Greiner plate 2. Transfer 23 nl of compound and control compound (EGTA) to plate 3. Incubate at ambient for 10 minutes 4. Dispense 1.5 ul per well of OMFP at 50 uM 5. Incubate at ambient for 10 minutes 6. Read on ViewLux using Excitation = 485 nm, Emission = 525 nm

Activity change, negative = inhibition, inactive:
CC(=O)c1c(C)[nH]c(C(=O)COC(=O)COc2ccccc2)c1C 16%
COc1ccc(CCNC(=O)CCSc2nc(-c3ccco3)cc(C(F)(F)F)n2)cc1OC -7.04%
COc1ccc(-c2noc(CCC(=O)NC3CCCCC3)n2)cc1OC -5.13%
CCCOc1ccc(C(=O)OCC(=O)c2c(N)n(C)c(=O)n(C)c2=O)cc1OC -21.1%
O=C(COC(=O)c1cccnc1Cl)Nc1cc(S(=O)(=O)N2CCCCCC2)ccc1Cl -28.3%
Nc1ccccc1-c1nc2ccccc2[nH]1 6.87%
Cc1ccc(S(=O)(=O)NNC(=S)NCCc2ccccc2)cc1 -8.51%
COc1cc2c(cc1OC)C(c1c(Cl)cccc1Cl)NC(=O)C2 (stereo not given) -5.08%
Cc1ccc(CCNC(=O)c2cc(C)nn2-c2ccccc2)cc1 -19%
Cc1cc(C(=O)Nc2ccc(N3CCCCC3)cc2)no1 -3.38%
COc1ccccc1OCCCCOc1ccccc1F -3.36%
O=C(C1CCC(=O)N(C2CCCC2)C1)N1CCC(Oc2cccc(F)c2)CC1 (stereo not given) 9%
COc1ccc(-c2nnn(-c3cc(Cl)cc(Cl)c3)c2N)cc1 -11.3%
CC(=O)c1c(C)[nH]c(C(=O)NNC(=O)c2ccc(Br)cc2)c1C -4.21%
Cc1ccc(NC(=O)c2sc(N)nc2-c2ccc([N+](=O)[O-])cc2)cc1C -37.5%
O=C(CC1(CC(=O)N2CCOCC2)CCCC1)Nc1ccccc1 12.2%
COc1ccc(NS(=O)(=O)c2cc([N+](=O)[O-])ccc2NN=Cc2ccccc2OCC(=O)O)cc1 3.46%
COc1cccc2[nH]c3c(=O)[nH]cnc3c12 1.53%
O=C(COc1cccc(C(F)(F)F)c1)NCC(c1ccco1)N1CCCC1 (stereo not given) -8.36%
COc1cc(C(=O)Nc2ccc(NC(=O)c3ccccc3Cl)nc2)cc(OC)c1OC 24.2%
CO/N=C(\N)c1nonc1N 14.5%
COc1ccc(C(=O)NCCSCc2ccccc2C)cc1 -14.1%
CC(C1CC1)N(C(=O)c1ccccc1O)c1ccccc1 (stereo not given) -16.4%
CCC(C)N(C(=O)c1csnn1)C(C(=O)NC1CCCC1)c1ccccc1F (stereo not given) -5.36%
Cc1nnc(SC(C)C(=O)Nc2ccc3ccccc3c2)[nH]c1=O (stereo not given) 2.55%
Cc1cc(C(N)=O)nn1-c1c(Cl)cc(Cl)cc1Cl -17%
COC(=O)c1ccc(Cn2cc([N+](=O)[O-])cn2)cc1 6.62%
COc1c(O)ccc(/C=N\NC(=O)c2ccc3c(c2)OCO3)c1[N+](=O)[O-] -18%
CC(C)(C)C(=O)Nc1nc(=S)ss1 -11.3%
O=C(C[C@H]1C/C=C/CC[C@H](Cc2ccc(F)cc2)C(=O)O[C@H](c2ccccc2)CNC1=O)NCCO -32.4%
Cc1ccc2occ(/C=N/NC(=O)[C@@H](N)Cc3ccccc3)c(=O)c2c1 12.1%
NC(=O)C1CCN(CC(=O)Nc2ccc3c(c2)OCCO3)CC1 -18.7%
O=C(CCCN=C1NS(=O)(=O)c2ccccc21)OCc1ccc(F)cc1 -0.078%
CCN(C(=O)COC(=O)c1cc(OC)c(OC)cc1[N+](=O)[O-])C1CCS(=O)(=O)C1 (stereo not given) 8.87%
O=C(N/N=C/c1ccc(Sc2ccccn2)o1)c1cc2ccccc2cc1O -21.1%
COc1ccc(NC(=O)CNc2cc(S(=O)(=O)N3CCOCC3)ccc2N2CCOCC2)c(OC)c1 -11.5%
CC(NC(=O)COC(=O)C1CC1C)c1cccc(Cl)c1 (stereo not given) -16%
Cc1cccc(-n2c(-c3csc(C(C)C)c3)n[nH]c2=S)c1 -18.6%
O=S(=O)(c1ccc(F)cc1)N1CCC2(CC1)OCCN2S(=O)(=O)c1cccs1 -15.4%
O=C(NCCC1CCCCN1S(=O)(=O)c1ccccc1)C(=O)NCc1ccccn1 (stereo not given) -0.504%
